# HCMV inh – inhibitors of human cytomegalovirus; 4.5% of 410,000 active; AID 1259415; activity change, negative = inhibition, % at 57.5 µM; HFF cells, HCMV-luciferase reporter, 72 h; active compounds read low; in the data active = activity change below about -60%; inconclusive = no clear call, values can overlap the other calls; inactive = above about -39%; also: % is scaled to controls: 0 for no effect and ±100 for the full control effect
#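 HFF cells seeded 16 h at 37C, treated with compounds, infected with luciferase-reporter HCMV at MOI 1 PFU/cell; luciferase read at 72 h post infection, normalized to buffer-only and Salinomycin controls.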
# Cycloheximide cs – counter-screen for Shiga toxin inhibitors: cycloheximide protein synthesis inhibition; cell reporter, cycloheximide protein synthesis inhibition counterscreen; max response, %; 12% of 300,000 active; AID 2314; in the data active = max response mostly above about 13%, no sharp cut-off; inactive = mostly below about 14%; also: read at 38.3 µM for the half of the compounds with a filed dose; 0% is about no effect
# Pf growth 96h – P. falciparum growth inhibition at 96 hours; P. falciparum luciferase reporter growth, 96 h; AID 504834; 6.9% of 320,000 active; Potency, µM (doses to about 28.7 µM), for the others: at the top dose activity change, negative = inhibition, hits mostly inhibitors; also: potency is read from the fitted curve at half-maximal effect; % is scaled to controls: 0 for no effect and ±100 for the full control effect
#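 Two parasite generations (96 h, 37 C, 5% CO2) of compound exposure in infected erythrocytes (0.05% parasitemia, 2% hematocrit). Luciferase-reporter P. falciparum; decreased luminescence indicates inhibited growth, aimed at apicoplast-acting delayed death.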
# Shiga inhibitor – blocks Shiga toxin action in Vero cells | Vero cells, Shiga toxin protein synthesis inhibition reporter | inhibition, % at 38.7 µM | 9.2% of 290,000 active | AID 2315; in the data active = inhibition mostly above about 28%, no sharp cut-off; inactive = mostly below about 43%; also: 0% is about no effect
# Pf growth 48h – P. falciparum growth inhibition at 48 hours (one generation); 5.9% of 310,000 active; AID 504832; Potency, µM (doses to about 28.7 µM), for the others: top-dose activity change, negative = inhibition, most hits filed as inhibitors; P. falciparum luciferase growth in erythrocytes, 48 h; also: potency is read from the fitted curve at half-maximal effect; % is scaled to controls: 0 for no effect and ±100 for the full control effect
#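 Read-out is firefly luciferase luminescence from an integrated reporter in P. falciparum, so falling signal marks reduced parasite growth. Infected erythrocytes were at 2% hematocrit and 0.1% parasitemia (final) in Albumax-supplemented RPMI 1640.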
# HCV inh – inhibitors of hepatitis C virus infection. Huh7.5.1 HCVcc-Cre infection, luciferase reporter, 44 h. 3.4% of 340,000 active. Potency, µM (doses to about 41.8 µM), inactives show top-dose activity change, negative = inhibition, most hits filed as inhibitors; also: potency is read from the fitted curve at half-maximal effect; % is scaled to controls: 0 for no effect and ±100 for the full control effect
#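 Reporter virus HCVcc-Cre (~0.5 moi) infects cells exposed to compound; seeding density 1,000 cells/well with 4 h settling beforehand. Luminescence, 15 sec read, taken 44 h post-infection following a 15 min RT substrate incubation.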
# * marks the source's active call; other numbers are inactive results; i = inactive; ? = inconclusive; / = no result given; [ ] = another dose, or the depositor's remark. Hits are enriched below; roughly 21% of the tested compounds scored in any of these assays. Unless noted, calls follow the shape of the dose curve; as a rule, active = well fitted inhibition curve with a large enough effect; inconclusive = small, poorly fitted or top-dose-only effect, or another doubt; inactive = no such curve, though single readings can be large or run the other way.
SMILES,HCMV inh,Cycloheximide cs,Pf growth 96h,Shiga inhibitor,Pf growth 48h,HCV inh
COc1cccc(-n2c(-c3ccco3)nc3c(cnn3-c3ccc(C)cc3)c2=O)c1,-76.0*,/,/,/,/,/
COc1cc(-c2noc(-c3cc(C(C)C)[nH]n3)n2)cc(OC)c1OC,-15.7,/,/,/,/,/
C=CCn1c(SCC(=O)NC2CC2)nnc1-c1cccs1,2.5,3.1,28.2%,-29.2,18.3%,2.0%
O=C(O)c1cccc(CSc2nnc(Cc3ccccc3)o2)c1,16.8,14.7,/,44.3*,47.3%,?
Nc1ccc(N=Nc2ccccc2)cc1,24.0,40.9*,457.1%,68.8*,224.8%,-8.8%
O=C(NCc1ccc(Cl)cc1)c1ccncc1,-5.7,-2.4,?,/,3.4%,1.8%
COc1cc(-c2csc(NC3CCCCC3)n2)cc(OC)c1OC,14.0,2.2,?,22.7,11.7µM*,?
Cc1c(Cl)c([N+](=O)[O-])nn1CC(=O)N1CCCc2ccccc21,23.1,24.9*,?,-1.6,35.2%,-15.7%
OCCN1CCN(C2Cc3cc(Cl)ccc3Sc3ccc(Cl)cc32)CC1 (stereo unspecified) (tested in a mixture with another compound),/,-5.1,?,-10.1,?,?
CCc1ccc(OCC2c3cc(OC)c(OC)cc3CCN2C(=S)NCCOC)cc1 (stereo unspecified),120.3,-2.0,10.4µM*,-13.7,?,?
Cc1ccn2c(Nc3ccc(F)cc3)c(-c3ccccn3)nc2c1,-9.9,/,/,/,/,/
CCOc1ccc(NC(=O)CN2C(=O)NC(CCSC)C2=O)cc1 (stereo unspecified),0.0,-3.0,7.8%,-14.9,-13.2%,18.8%
Cc1cccc2cc(C#N)c(SCC(=O)NNC(=O)Cc3ccccc3)nc12,-63.0*,-2.7,54.1%,-5.9,51.7%,-21.8%
O=C1CCCN1c1ccc(S(=O)(=O)Oc2cccc(Cl)c2)cc1[N+](=O)[O-],-37.3,2.6,?,37.5,-8.5%,?
c1coc(CNc2c3c(nc4ncnn24)CCC3)c1,32.1,-4.7,-19.1%,-11.2,/,16.2%
COc1cc(CNC(C)c2ccccc2)cc(Br)c1OCc1ccc(F)cc1 (stereo unspecified),?,-2.7,?,/,?,22.4µM*
Cc1cccc(N2CCN(C(c3ccccc3)c3nnc(-c4ccccc4Cl)o3)CC2)c1C (stereo unspecified),3.2,/,/,/,/,/
Cc1ccc(-n2c(=O)[nH]c3cc(C(=O)NCc4ccccc4)ccc3c2=O)cc1,-3.3,/,/,/,/,/
Cc1cc(Br)ccc1SCC(=O)OCC(=O)NC1CCCC1,-5.3,5.3,15.3%,-8.4,-2.7%,17.6%
O=C1C(Cl)=C(NCc2ccco2)C(=O)c2ccccc21,-85.7*,/,/,/,/,8.91µM*
Cc1cc(O)ccc1NC(=O)CCN1C(=O)c2ccc([N+](=O)[O-])cc2C1=O,-31.0,3.8,-2.6%,7.6,-3.3%,4.5%
COc1cc(CN(C)c2ncnc3sccc23)ccc1OC(F)F,?,6.2,13.1µM*,-2.8,?,?
N#Cc1ccc(-c2cn3c(n2)SCC3)cc1,0.8,36.1*,103.0%,63.8*,96.3%,-8.8%
OCCN1CN=C(Nc2nc3ccccc3o2)NC1,46.3,-1.3,-33.2%,-4.0,46.4%,-1.1%
COc1cc(C=O)ccc1OCCOc1ccccc1[N+](=O)[O-],113.6,28.1*,14.4%,85.4*,18.0%,11.2%
SMILES,HCMV inh,Cycloheximide cs,Pf growth 96h,Shiga inhibitor,Pf growth 48h,HCV inh
Cc1cc(C(F)(F)F)c(C#N)c(SCC(=O)Nc2nc3cc(Br)ccc3s2)n1,?,39.4*,77.9%,32.7*,76.2%,-0.4%
Cc1cc(C)c2sc(N(CCCN(C)C)C(=O)c3ccc(S(=O)(=O)N(C)Cc4ccccc4)cc3)nc2c1,-26.9,/,?,/,?,?
CC1CCN(c2ccc(-c3nc(-c4ccccc4)no3)cc2[N+](=O)[O-])CC1,-17.3,43.8*,/,82.3*,/,/
COC(=O)/C=C/COc1ccccc1[N+](=O)[O-],68.2,43.0*,-12.0%,106.8*,83.4%,-5.4%
O=C(Cc1cccs1)NCc1ccc(Cl)cc1Cl,-9.0,41.8*,?,104.5*,-98.1%,-5.4%
CCc1ccc(/C=C2\SC(=S)N(CCCC(=O)N3CCN(C)CC3)C2=O)cc1,-100.5*,/,/,/,/,/
CCc1ccc(-c2nc(SCC(=O)N3CCOCC3)n[nH]2)cc1,39.4,11.5*,83.9%,29.0*,86.0%,19.0%
COc1ccc(Cl)cc1C(=O)NCCCn1ccnc1,10.7,-2.1,-7.2%,1.7,33.5%,20.0%
CN(C)S(=O)(=O)c1cccc(C(=O)N2CCc3ccccc32)c1,-24.5,0.9,/,-14.5,2.6%,-9.3%
CCOc1ccccc1C1C2CCCCC2(O)CCN1C(=O)c1cccs1 (stereo unspecified),74.9,43.8*,?,55.4*,?,21.4%
CCCc1ccc(-c2cc(C(=O)NC3=NCCS3)c3ccccc3n2)cc1,44.5,18.9*,150.5%,24.0*,175.0%,?
c1nc2n(n1)C1=C(CCCC1)C1(CCCCC1)N2,-21.1,8.5,2.62µM*,7.6,?,18.2%
CCOC(=O)c1cnn2c(C)cc(-c3ccccc3)nc12,41.7,36.1*,?,68.2*,63.2%,10µM*
Cc1ccc(C(=O)Nc2sc(C(=O)N(C)C)c(C)c2C#N)cc1,-23.7,-0.6,53.2%,20.0,28.0%,16.7%
CCCCCOc1ccc(OC(=O)c2ccncc2)cc1,-2.3,-3.9,92.8%,9.0,10.4%,0.4%
CCCCc1c(-c2ccccc2OC)ncn1CCc1ccc(OC)cc1,-63.6*,/,/,/,/,/
O=C(NCc1ccc2c(c1)OCO2)NC12CC3CC(CC(C3)C1)C2,58.3,10.9,-14.5%,-2.5,?,-30.7%
Cc1ccc(NC(=O)N2CCC(CN3CCCCC3)CC2)c(Cl)c1,1.3,/,/,/,/,/
Cc1cc2sc(NC(=O)c3ccco3)nc2cc1Cl,81.6,70.6*,-28.0%,79.4*,321.9%,-7.8%
Cc1ccc(N(Cc2cc(=O)[nH]c3ccccc23)C(=O)C(C)C)c(C)c1,23.8,-6.0,-18.7%,-6.7,?,15.2%
